Results as given in a collection of fitness landscapes (doi:10.1016/j.celrep.2020.107928).
Over roughly 81,000 sequences, “one-hybrid fitness for binding NBS DNA” has its median near -0.1; the highest 2% begin near 0.36. What follows is part of a selection rich in the highest values, with near analogues and random picks from the rest.

B1: Caulobacter ParB omega fusion; a variant is named by its letters at X, in order, B8GW30 (parent)
chain: MESVVVGEPGMSEGRRGLGRGLSALLGEVDAAPAQAPGEQLGGSREAPIEILQRNPDQPRRTFREEDLEDLSNSIREKGVLQPILVRPSPDTAGEYQIVAGERAWRAAQRAGLKTVPIMVRELDDLAVLEIGIIENVQRADLNVLEEALSYKVLMEKFERTQENIAQTIGKSXSHVANXMRLLXLPDEVQSYLVSGELTAXHARAIAAAADPVALAKQIIEGGLSVRETEALARKAPNLSAGKSKGGRPPRVKDTDTQALESDLSSVLGLDVSIDHRGSTGTLTITYATLEQLDDLCNRLTRGI

Variants of: B1
Assay: one-hybrid fitness for binding NBS DNA (the Noc-binding site; scaled: cognate 1, non-cognate 0); higher = stronger binding
Conditions: with NBS DNA site
Outline: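 Fitness here means the log change in variant-to-wild-type read ratio between plasmids sequenced before and after selection. That scale was set so cognate equals 1 and non-cognate equals 0. The selection was a bacterial one-hybrid screen of Caulobacter ParB libraries, four specificity codons randomised, in E. coli USO carrying a HIS3 reporter with the site 19 bp from the promoter, grown 48 hours at 37°C on M9-minus-histidine with 0.1 mM IPTG and 5 mM 3-AT.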

one-hybrid fitness for binding NBS DNA, 0.382:
RQCT

one-hybrid fitness for binding NBS DNA, 0.482:
RCGS

one-hybrid fitness for binding NBS DNA, 0.417:
RQHT

one-hybrid fitness for binding NBS DNA, 0.466:
RAGS

one-hybrid fitness for binding NBS DNA, 0.464:
KRHS

one-hybrid fitness for binding NBS DNA, 0.432:
RHAT

one-hybrid fitness for binding NBS DNA, 0.446:
RQSS

one-hybrid fitness for binding NBS DNA, 0.205:
KRSH

one-hybrid fitness for binding NBS DNA, 0.421:
KRSS

one-hybrid fitness for binding NBS DNA, 0.512:
RCQR

one-hybrid fitness for binding NBS DNA, 0.474:
RQST

one-hybrid fitness for binding NBS DNA, 0.28:
KRDS

one-hybrid fitness for binding NBS DNA, 0.515:
RCAT

one-hybrid fitness for binding NBS DNA, 0.447:
KRYS

one-hybrid fitness for binding NBS DNA, 0.217:
KRRN

one-hybrid fitness for binding NBS DNA, 0.549:
KRRS

one-hybrid fitness for binding NBS DNA, 0.591:
RRMA

one-hybrid fitness for binding NBS DNA, 0.684:
RRYA

one-hybrid fitness for binding NBS DNA, 0.576:
RKGS

one-hybrid fitness for binding NBS DNA, 0.619:
RRTA

one-hybrid fitness for binding NBS DNA, 0.53:
RQNT

one-hybrid fitness for binding NBS DNA, 0.419:
RLGS
RSGS

one-hybrid fitness for binding NBS DNA, 0.48:
RQNS

one-hybrid fitness for binding NBS DNA, 0.295:
RLRA

one-hybrid fitness for binding NBS DNA, 0.664:
RRAA
RRGA

one-hybrid fitness for binding NBS DNA, ≤ 0.2:
LYNV
GATD
PPMS
HKTC
MLVG
YTRD
RCAV
RAAP
RFAT
RPAT
RHAH
TFCI
NDTY
AWHV
HGAR
EIKR
WKER
RDQR
RSQP
RPQR
FPQS
RQSP
RQDS
RQSN
RQHK
RQHF
SYHE
SRKD
HWGA
EGHG
DQTE
MCRV
RQCH
RQSG
RQNP
RQAD
RQCP
SAEQ
SIIG
HRTH
VQPC
RQPT
RQAH
PKKW
TRLN
IGRT
QQYV
QQFV
QQVV
QQDV
VRMV
RCFA
RSFA
RPAA
FQVR
TYLE
YVWI
RSTA
RSYA
RSSA
RPGA
AHHE
WMIS
DNAG
VKPI
VNAV
CCMW
QMGI
TSPL
RQFK
VLYA
QHGK
IVPF
PKES
VFPS
FLQS
QVPL
LTRI
GFGY
SVNC
RSHA
RPCA
RCWA
RPWA
PPGV
IQLC
EVWT
YTCT
YRGS
DVKL
HVRW
NNGC
RCLA
RCIA
RSLA
RPMA
RSQA
RCMA
APCY
TLCF
NTLF
CLPC
DMHR
GSQM
RCEA
RSEA
STQW
SNSF
WTSV
QTIQ
QTWQ
YDNH
MVEY
KRRP
KRHD
KRAD
KRDH
KRHN
GYTL
SSDL
SLMH
HKYA
YCMR
HEIR
KRQN
KRSN
VPML
PIAK
QDVN
APGE
GIHG
KCYL
KRCH
KRWN
KRWH
KRCN
WTHQ
AAML
VNPF
GHPM
CVHG
RNVT
RNDT
RNYT
RNKD
RNRP
RNYS
YKHS
KGVE
RLGD
RSGN
RIGN
RMGP
RMGD
RSGD
RIGP
RLGP
CRQG
LDLL
AGNM
AITP
AYSK
DEHT
IPES
ERQV
QYAC
KLFS
EADR
KFKV
RTGD
RTGN
RHGN
RKGD
RAGN
RHGD
RAGD
RKGN
LATQ
NNCL
PCCV
VENS
FMGS
DHPH
KDLT
ENHG
NCII
SQRK
MVPG
RPGS
RFGS
GNMC
FFRR
NETT
VRVR
VRDR
VCNR
TYNY
VWLM
RPGK
RSHN
RSHD
RPHR
LSID
YTWT
SVNS
PHLC
NPYT

one-hybrid fitness for binding NBS DNA, 0.242:
RAFT

one-hybrid fitness for binding NBS DNA, 0.216:
RQVT
KCRS

one-hybrid fitness for binding NBS DNA, 0.234:
RCAA

one-hybrid fitness for binding NBS DNA, 0.232:
RCSA

one-hybrid fitness for binding NBS DNA, 0.245:
RHFT

one-hybrid fitness for binding NBS DNA, 0.246:
VCRR

one-hybrid fitness for binding NBS DNA, 0.226:
KTNT

one-hybrid fitness for binding NBS DNA, 0.259:
RCGA

one-hybrid fitness for binding NBS DNA, 0.569:
RRFA

one-hybrid fitness for binding NBS DNA, 0.385:
RQAT

one-hybrid fitness for binding NBS DNA, 0.476:
RSHR

one-hybrid fitness for binding NBS DNA, 0.491:
RNRS
RTGS

one-hybrid fitness for binding NBS DNA, 0.309:
RARA

one-hybrid fitness for binding NBS DNA, 0.546:
RRWA

one-hybrid fitness for binding NBS DNA, 0.66:
RRHA

one-hybrid fitness for binding NBS DNA, 0.221:
KRQH

one-hybrid fitness for binding NBS DNA, 0.422:
KRRH

one-hybrid fitness for binding NBS DNA, 0.307:
RCHA

one-hybrid fitness for binding NBS DNA, 0.204:
RQFT

one-hybrid fitness for binding NBS DNA, 0.552:
RRIA

one-hybrid fitness for binding NBS DNA, 0.358:
KRFS

one-hybrid fitness for binding NBS DNA, 0.305:
RFHR

one-hybrid fitness for binding NBS DNA, 0.38:
RQAS

one-hybrid fitness for binding NBS DNA, 0.671:
RRRA

one-hybrid fitness for binding NBS DNA, 0.533:
QQKV

one-hybrid fitness for binding NBS DNA, 0.264:
KRES

one-hybrid fitness for binding NBS DNA, 0.624:
VRRR

one-hybrid fitness for binding NBS DNA, 0.63:
RQKT

one-hybrid fitness for binding NBS DNA, 0.265:
KRNH

one-hybrid fitness for binding NBS DNA, 0.615:
RQRT

one-hybrid fitness for binding NBS DNA, 0.244:
RQKQ

one-hybrid fitness for binding NBS DNA, 0.387:
KRCS

one-hybrid fitness for binding NBS DNA, 0.695:
RRQA

one-hybrid fitness for binding NBS DNA, 0.227:
RMER

one-hybrid fitness for binding NBS DNA, 0.409:
KRAS

one-hybrid fitness for binding NBS DNA, 0.453:
KRNS

one-hybrid fitness for binding NBS DNA, 0.239:
VRYR

one-hybrid fitness for binding NBS DNA, 0.443:
KRQS

one-hybrid fitness for binding NBS DNA, 0.308:
KRIS

one-hybrid fitness for binding NBS DNA, 0.228:
VCKR

one-hybrid fitness for binding NBS DNA, 0.364:
RAAT

one-hybrid fitness for binding NBS DNA, 0.391:
RNRT

one-hybrid fitness for binding NBS DNA, 0.368:
RHGS
VRNR

one-hybrid fitness for binding NBS DNA, 0.46:
RNKT

one-hybrid fitness for binding NBS DNA, 0.24:
RCYA

one-hybrid fitness for binding NBS DNA, 0.62:
VRKR

one-hybrid fitness for binding NBS DNA, 0.586:
RCHR

one-hybrid fitness for binding NBS DNA, 0.493:
QQRV

one-hybrid fitness for binding NBS DNA, 0.351:
RQGT

one-hybrid fitness for binding NBS DNA, 0.282:
RFQR
RRPA

one-hybrid fitness for binding NBS DNA, 0.206:
RQFS

one-hybrid fitness for binding NBS DNA, 0.34:
RQNH

one-hybrid fitness for binding NBS DNA, 0.605:
RRSA

one-hybrid fitness for binding NBS DNA, 0.461:
RMGS

one-hybrid fitness for binding NBS DNA, 0.369:
RIGS

one-hybrid fitness for binding NBS DNA, 0.534:
QTVQ

one-hybrid fitness for binding NBS DNA, 0.44:
RSQR
RREA

one-hybrid fitness for binding NBS DNA, 0.584:
RRCA
RRLA

one-hybrid fitness for binding NBS DNA, 0.436:
KRWS

one-hybrid fitness for binding NBS DNA, 0.238:
RCTA
RCQA

one-hybrid fitness for binding NBS DNA, 0.353:
RQYT

one-hybrid fitness for binding NBS DNA, 0.268:
RQDT
RCCA

one-hybrid fitness for binding NBS DNA, 0.235:
RHER

one-hybrid fitness for binding NBS DNA, 0.568:
QTKQ
